D3 antag: antagonists of human D3 dopamine receptor; actives 2.5% (n = 360,000); D3R cells, DiscoveRx beta-arrestin luminescence, antagonist mode; stronger effect = lower value; max response, negative = inhibition, %; in the data active = max response below about -50%; inconclusive = no clear call, values can overlap the other calls; note: % is set by controls: 0 for no effect and ±100 for the full control effect
Target sequence (P35462 whole entry, looked up): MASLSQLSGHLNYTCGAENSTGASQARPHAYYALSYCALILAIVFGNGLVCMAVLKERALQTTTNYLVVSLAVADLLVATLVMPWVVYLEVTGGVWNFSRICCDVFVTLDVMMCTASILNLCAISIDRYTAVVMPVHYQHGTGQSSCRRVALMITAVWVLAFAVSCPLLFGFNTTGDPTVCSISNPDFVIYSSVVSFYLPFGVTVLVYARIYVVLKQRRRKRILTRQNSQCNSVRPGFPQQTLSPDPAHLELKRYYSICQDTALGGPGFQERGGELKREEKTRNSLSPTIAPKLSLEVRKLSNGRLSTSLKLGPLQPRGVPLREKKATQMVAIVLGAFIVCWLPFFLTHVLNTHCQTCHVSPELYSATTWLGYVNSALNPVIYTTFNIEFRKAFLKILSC
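Cells expressing the human receptor were seeded at 1500 cells/well, incubated overnight at 37 degrees C in 5% CO2, then exposed to library compounds with dopamine controls for 90 minutes at 37 degrees C before luminescent detection.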
IL-1B inflam inh: blocks inflammasome-driven IL-1 beta release. THP-1 LPS/ATP IL-1B secretion, AlphaLISA, 16 h; stronger effect = lower value. activity change, % at 57.5 µM. actives 4.7% (n = 360,000). AID 743279; in the data active = activity change below about -50%; inconclusive = mostly about -30% to -49%; note: % is set by controls: 0 for no effect and ±100 for the full control effect
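Secreted IL-1B measured by AlphaLISA bead assay after 16 h compound exposure of THP-1 cells; compounds (final up to 57.5 uM) added 1 h before LPS (250 ng/mL) and ATP (1.25 mM) stimulation; lower signal means less secretion.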
ClpP mod: qHTS Assay for Activators of ClpP; purified B. subtilis ClpP, FRET peptide cleavage, 20 min; Potency, µM (top dose mostly 57.5 µM), for the others: top-dose activity change, negative = active; actives 1.9% (n = 340,000); active = well fitted falling curve with a large enough effect; inconclusive = small, poorly fitted or top-dose-only effect; inactive = no such curve, though single readings can be large or run the other way; note: potency is the fitted concentration of half-maximal effect; the source files actives as falling curves though it sought activators and does not explain the sign; nearly all actives have a fitted effect of over 65% in size
Target sequence (P80244 whole entry, looked up): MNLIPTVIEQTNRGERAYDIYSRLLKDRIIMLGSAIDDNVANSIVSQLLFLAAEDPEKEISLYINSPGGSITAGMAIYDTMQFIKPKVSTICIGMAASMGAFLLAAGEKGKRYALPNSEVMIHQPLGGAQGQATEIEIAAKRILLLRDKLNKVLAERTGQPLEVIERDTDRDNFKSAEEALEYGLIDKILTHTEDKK
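Buffer: 100 mM Tris/HCl pH8, 100 mM KCl, 0.05% low protease BSA, 2.5% glycerol, 0.01% Tween-20. ClpP 10 microg/mL final; 20 min RT; delta FRET normalized to ADEP and DMSO controls.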
D3 ag: D3 dopamine receptor (human) agonism; P35462; D3R DiscoveRx beta-arrestin cells, luminescence, 90 min; max activation, %; actives 0.58% (n = 410,000); AID 652048; in the data active = max activation above about 30%; note: 0% is about no effect
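Agonist mode: compounds and dopamine controls were applied to plated cells for 90 min at 37 degrees C after an overnight attachment at 1500 cells/well. Luminescent read-out followed 30 - 60 minutes at room temperature with DiscoveRx detection reagent.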
TDP1 cell noCPT: qHTS for Inhibitors of human tyrosyl-DNA phosphodiesterase 1 (TDP1): qHTS in cells in absence of CPT; DT40 Tdp1-/- hTDP1 cells, no CPT, ATP luminescence, 48 h; Potency, µM (titrated, usually from 46.2 µM), without a hit: top-dose activity change, negative = growth inhibition, hits mostly inhibitors; actives 15% (n = 420,000); AID 686978, 2013; note: potency is the fitted concentration of half-maximal effect; % is set by controls: 0 for no effect and ±100 for the full control effect; nearly all actives have a fitted effect of over 55% in size
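Chicken DT40 Tdp1-/- cells complemented with human TDP1, screened without camptothecin (DMSO vehicle only), 400 cells/well. Compounds pin-transferred, cells incubated at 37 °C for at least 48 hr. Growth read as ATP-dependent luminescence (CellTiter-Glo, 30 min at RT).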
DT40 TDP1 CPT: growth inhibition of DT40 Tdp1-/-;hTDP1 cells with camptothecin (screen for TDP1 inhibitors). actives 12% (n = 420,000). Potency, µM (highest dose often 46.2 µM), for the others: at the highest dose activity change, negative = growth inhibition, most hits filed as inhibitors. chicken DT40 Tdp1-/-;hTDP1 cells + 20 nM CPT, ATP luminescence, 48 h; note: potency is the fitted concentration of half-maximal effect; % is set by controls: 0 for no effect and ±100 for the full control effect; nearly all actives have a fitted effect of over 55% in size
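Chicken DT40 Tdp1-/- cells stably complemented with human TDP1 were seeded at 400 cells/well in medium containing 20 nM camptothecin, exposed to pin-transferred compounds, and grown at 37 °C for at least 48 hr. Viability was read as ATP luminescence.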
An asterisk follows results filed as active; ? = inconclusive; / = no result shown; [ ] = dose if it differs, or a comment. Hits are enriched below; roughly 21% of the tested compounds scored in any of these assays. Unless noted, calls come from the whole dose curve; as a rule, active = well fitted inhibition curve with a large enough effect; inconclusive = small, poorly fitted or top-dose-only effect; inactive = flat fitted curve, though single readings scatter.

SMILES	D3 antag	IL-1B inflam inh	ClpP mod	D3 ag	TDP1 cell noCPT	DT40 TDP1 CPT
COc1ccc(-c2cc(-c3ccccc3O)[nH]n2)cc1OC	-20	-13	-10%	0	18µM*	?
N#C/C(=C/c1ccc(N2CCCCCC2)o1)c1ccc(F)cc1	?	-70*	32µM*	-8	4.6µM*	5.2µM*
COc1ccc(S(=O)(=O)NCCSCc2ccc(Cl)cc2)cc1NC(C)=O	17	-15	2%	-3	26µM*	?
CCN(CC)C(=O)c1c(Cl)nc(C)c([N+](=O)[O-])c1C	9	7	1%	-4	-15%	3%
CC(C)c1ccc(Nc2ncnc3c2nc2n3CCCC2)cc1	/	/	-1%	10	?	?
COc1ccc(NS(=O)(=O)c2ccc(C)c(NC(=O)NC3CCCCC3)c2)cc1	14	-74*	-7%	0	?	?
O=C(C[n+]1cccc2cc(Cl)ccc21)c1cccc([N+](=O)[O-])c1	/	/	-6%	/	?	-5%
Cc1ccc(S(=O)(=O)N2[C@@H](c3ccccc3)C(C(=O)O)=CC[C@H]2c2ccc(Cl)c(Cl)c2)cc1	-21	36	-1%	-28	-6%	-16%
COc1cc(/C=C2\CC(C(C)(C)C)C/C(=C\c3cc(OC)c(OC)c(OC)c3)C2=O)cc(OC)c1OC (stereo not drawn)	2	-98*	-2%	2	9.2µM*	15µM*
COc1ccccc1-c1coc2c(CN3CCN(CCO)CC3)c(O)ccc2c1=O	9	20	45%	1	-18%	-6%
CCCc1c(C)c2ccc(OCC(C)=O)cc2oc1=O	0	?	3.2µM*	4	-11%	-10%
N#C/C(=C\c1c(N2CCC(C(N)=O)CC2)nc2ccccn2c1=O)C(=O)NC1CCCCC1	8	-5	-4%	2	?	-17%
COC(=O)c1cc(=O)nc2sc3cc(OC)ccc3n12	-28	7	3%	0	9%	-21%
O=C(NCC1CCC2(CCN(Cc3c[nH]c4ccccc34)CC2)O1)C1CCOCC1 (stereo not drawn)	/	/	/	/	-11%	-8%[9.04 µM]
Cc1ccc(Cn2c(C(=O)O)c(CNC3CCCC3)c3ccc(C)cc32)cc1	/	/	-20%	-15	?	?
CCc1c(C)nc2ncnn2c1N1CCC(C(=O)NCc2cccs2)CC1	9	31	2%	6	?	23µM*
O=C(COc1cccc2c1CCN(Cc1ccc(Br)cc1)C2=O)NCc1ccco1	-19	-28	-1%	-5	23µM*	18µM*
CC1=CC(C)(C)N=C(Nc2ccc(C)cc2)S1	-74*	-65*	0%	5	?	?
O=C(O)CC1S/C(=N/N=C/c2ccc(-c3ccccc3[N+](=O)[O-])o2)NC1=O (stereo not drawn)	18	12	-3%	-4	-16%	-24%
Cc1cccc(C)c1NC(=O)CSc1nc2ccccc2c2nc(CCc3c(C)n[nH]c3C)nn12	/	/	0%	10	-29%	-17%
O=C(COC(=O)Cc1ccc(Cl)cc1)NCc1ccco1	12	10	-2%	4	0%	-1%
CC1CCN(CC2CCN(C(=O)Nc3ccc(Br)cc3F)CC2)CC1	/	/	-2%	-19	-18%	-10%
CC1=C(C(=O)Nc2ccc(C)cc2C)C(c2cccn2C)n2ncnc2N1 (stereo not drawn)	/	/	-1%	5	-23%	-2%
O=C(Nc1nccs1)c1ccc(Cl)c(S(=O)(=O)N2CCCCC2)c1	13	-12	-2%	-5	-24%	10%
Cc1cccn2c(=O)c3cc(C(=O)NCc4ccco4)c(=N)n(CCc4ccccc4)c3nc12	-11	-85*	/	10	15µM*	-96%
SMILES	D3 antag	IL-1B inflam inh	ClpP mod	D3 ag	TDP1 cell noCPT	DT40 TDP1 CPT
Cc1cccc2nc(COc3ccc4ccccc4c3Br)cn12	-6	66	/	-8	23µM*	?
O=C(CN(Cc1ccc(F)cc1)C(=O)CCC(=O)Nc1nccs1)NCC1CCCO1 (stereo not drawn)	7	21	/	-7	-5%	5%
CCN(CC)CC(O)COc1ccc2c(c1)OCO2 (stereo not drawn)	-24	-2	13µM*	-5	-15%	-4%
COc1cccc(C2/C(=C(/O)c3ccc4c(c3)OCO4)C(=O)C(=O)N2CCN2CCOCC2)c1 (stereo not drawn)	-5	8	-2%	-1	17%	27%
Cc1ccc2c(c1)c1c3n2CCN(C(=O)C2CC2)C3CCC1 (stereo not drawn)	-9	-11	?	1	?	?
O=C(c1ccccc1)c1ccccc1N1C(=O)C=CC1=O	?	-98*	-1%	-18	1.6µM*	0.73µM*
Cc1ccc(-c2c3c(=O)n(C)c(=O)n(C)c3c3c(-c4cccc(C)c4)nc4ccccc4n23)cc1	/	/	-2%	-3	?	?
Cc1ccc(C)c(NC(=S)Nc2ncccc2C)c1	-22	-19	/	5	?	?
COC(=O)CSc1nc2c(cnn2-c2ccc(F)cc2)c(=O)[nH]1	1	1	1%	3	-2%	-2%
CC1CCCC(NC(=O)c2cccc(S(=O)(=O)N3CCN(c4ccccc4)CC3)c2)C1C (stereo not drawn)	22	12	-14%	2	13µM*	18µM*
Cc1ccc(CNC(=O)C2CCN(S(=O)(=O)Cc3ccccc3)CC2)cc1	/	/	0%	2	-7%	-5%
O=C(NC1CCS(=O)(=O)C1)/C(=C\c1ccco1)NC(=O)c1ccccc1 (stereo not drawn)	-18	-63*	/	5	-8%	4%
COc1ccc(-c2ccc(C#N)c(SCC(=O)OCc3ccccc3)n2)cc1OC	12	-17	?	6	?	?
COC(=O)c1ccccc1S(=O)(=O)NC(=O)c1ccccc1	-10	-15	20µM*	-2	-22%	-23%
CCCN1C2CCCC1CC(NC(=O)c1ccc(C(C)(C)C)cc1)C2 (stereo not drawn)	-19	0	1%	-9	-25%	-2%
CCc1ccc2[nH]c(=O)c(CN(Cc3cccnc3)Cc3nnnn3Cc3ccccc3)cc2c1	/	/	?	/	20µM*	11µM*
CCC(=O)N1c2ccc(S(=O)(=O)NCCc3ccc(OC)c(OC)c3)cc2CC1C (stereo not drawn)	3	-6	-3%	2	?	?
Clc1ccc(OCCNCCc2ccccc2)cc1	-59*	-53*	2%	11	?	?
CN(C)c1nc(-c2ccccc2)ncc1S(=O)(=O)c1ccccc1	-1	-6	-3%	0	?	0%
Nc1nc(N)c2ncc(C(=O)CCc3ccccc3)nc2n1	7	19	/	3	?	13µM*
